# What was measured:
# Assay in all cases: DAPPL (digital affinity profiling via proximity ligation, sequencing); 10 mM Tris-HCl pH 7.5, 50 mM NaCl, 1 mM DTT, 4% glycerol, room temperature, 30 min; GST-TFs on glutathione beads, 16-mer random dsDNA library, 0.1% formaldehyde crosslink after washing; high values mean tight binding
# Conditions in all cases: protein: recombinant; tags: N-terminal GST; dsDNA, one strand shown
# FLI1 = target: T1, FLI1 (Homo sapiens, UniProt Q01543 1-452)
# T1 sequence: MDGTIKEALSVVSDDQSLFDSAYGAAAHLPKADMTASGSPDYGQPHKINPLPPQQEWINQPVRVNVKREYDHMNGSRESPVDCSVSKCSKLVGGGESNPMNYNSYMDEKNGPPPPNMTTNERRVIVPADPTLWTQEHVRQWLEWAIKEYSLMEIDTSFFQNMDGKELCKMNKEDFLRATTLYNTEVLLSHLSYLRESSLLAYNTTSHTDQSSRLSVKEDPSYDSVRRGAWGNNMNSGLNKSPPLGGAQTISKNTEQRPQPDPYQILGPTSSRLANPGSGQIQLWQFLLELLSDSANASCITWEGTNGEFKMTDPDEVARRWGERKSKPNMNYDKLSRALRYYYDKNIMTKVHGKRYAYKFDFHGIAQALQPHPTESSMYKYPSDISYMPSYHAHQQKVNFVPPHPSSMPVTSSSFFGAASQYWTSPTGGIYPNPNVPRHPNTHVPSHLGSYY
# Procedure, shortened: (§1)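 Each value of binding signal is a hexamer's read frequency for a factor divided by the same hexamer's frequency in the tag-only sample. Barcoded, bead-captured GST fusions of human transcription factors made in yeast were pooled with that sample and incubated with 200 nmole of a random double-stranded 16-mer DNA library in Tris/NaCl/DTT/glycerol buffer at room temperature for 30 min. Washing, 0.1% formaldehyde crosslinking, proximity ligation, PCR and Illumina NextSeq500 sequencing followed.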
# ELK1 = target: T2, ELK1 (Homo sapiens, UniProt P19419 1-428)
# T2 sequence: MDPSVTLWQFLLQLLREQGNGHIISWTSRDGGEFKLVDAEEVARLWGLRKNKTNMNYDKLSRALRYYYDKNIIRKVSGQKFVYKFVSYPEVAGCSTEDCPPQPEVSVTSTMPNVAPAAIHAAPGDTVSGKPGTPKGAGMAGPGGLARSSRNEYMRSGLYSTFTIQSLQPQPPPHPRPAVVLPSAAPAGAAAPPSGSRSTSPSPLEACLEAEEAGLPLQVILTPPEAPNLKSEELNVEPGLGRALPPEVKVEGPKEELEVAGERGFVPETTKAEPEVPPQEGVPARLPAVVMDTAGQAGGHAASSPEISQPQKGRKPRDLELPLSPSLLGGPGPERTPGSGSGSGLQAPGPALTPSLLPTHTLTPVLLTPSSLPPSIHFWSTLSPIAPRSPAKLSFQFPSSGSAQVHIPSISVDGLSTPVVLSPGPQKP
# Procedure, shortened: as §1
# GABPA = target: T3, GABPA (Homo sapiens, UniProt Q06546 1-454)
# T3 sequence: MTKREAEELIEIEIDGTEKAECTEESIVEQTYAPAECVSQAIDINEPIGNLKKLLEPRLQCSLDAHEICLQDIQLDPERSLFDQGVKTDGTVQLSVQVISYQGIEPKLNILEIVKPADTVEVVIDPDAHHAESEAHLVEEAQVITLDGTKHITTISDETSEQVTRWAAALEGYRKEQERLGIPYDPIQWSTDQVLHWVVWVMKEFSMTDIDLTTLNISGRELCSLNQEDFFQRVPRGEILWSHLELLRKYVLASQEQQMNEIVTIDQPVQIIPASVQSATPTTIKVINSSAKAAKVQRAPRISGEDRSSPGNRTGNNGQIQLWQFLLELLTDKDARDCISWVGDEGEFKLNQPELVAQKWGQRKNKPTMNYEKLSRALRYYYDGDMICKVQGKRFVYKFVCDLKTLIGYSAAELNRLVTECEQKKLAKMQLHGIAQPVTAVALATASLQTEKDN
# Procedure, shortened: as §1
# ERG = target: T4, ERG (Homo sapiens, UniProt P11308 1-479)
# T4 sequence: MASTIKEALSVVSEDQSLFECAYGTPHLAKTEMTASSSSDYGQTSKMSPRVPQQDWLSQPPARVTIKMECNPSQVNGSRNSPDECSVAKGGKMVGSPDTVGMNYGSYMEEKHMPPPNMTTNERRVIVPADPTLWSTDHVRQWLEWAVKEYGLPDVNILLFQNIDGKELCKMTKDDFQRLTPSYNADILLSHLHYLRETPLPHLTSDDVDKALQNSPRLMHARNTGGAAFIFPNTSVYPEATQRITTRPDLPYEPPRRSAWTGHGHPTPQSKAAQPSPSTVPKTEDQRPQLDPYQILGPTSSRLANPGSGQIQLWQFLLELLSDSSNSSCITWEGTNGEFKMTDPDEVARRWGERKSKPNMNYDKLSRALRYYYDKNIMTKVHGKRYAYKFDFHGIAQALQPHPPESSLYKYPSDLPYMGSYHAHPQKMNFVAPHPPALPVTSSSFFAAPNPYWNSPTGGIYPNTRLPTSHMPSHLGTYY
# Procedure, shortened: as §1
# ELF1 = ELF1 (Homo sapiens, UniProt P32519 1-619)
# ELF1, sequence (P32519 whole entry): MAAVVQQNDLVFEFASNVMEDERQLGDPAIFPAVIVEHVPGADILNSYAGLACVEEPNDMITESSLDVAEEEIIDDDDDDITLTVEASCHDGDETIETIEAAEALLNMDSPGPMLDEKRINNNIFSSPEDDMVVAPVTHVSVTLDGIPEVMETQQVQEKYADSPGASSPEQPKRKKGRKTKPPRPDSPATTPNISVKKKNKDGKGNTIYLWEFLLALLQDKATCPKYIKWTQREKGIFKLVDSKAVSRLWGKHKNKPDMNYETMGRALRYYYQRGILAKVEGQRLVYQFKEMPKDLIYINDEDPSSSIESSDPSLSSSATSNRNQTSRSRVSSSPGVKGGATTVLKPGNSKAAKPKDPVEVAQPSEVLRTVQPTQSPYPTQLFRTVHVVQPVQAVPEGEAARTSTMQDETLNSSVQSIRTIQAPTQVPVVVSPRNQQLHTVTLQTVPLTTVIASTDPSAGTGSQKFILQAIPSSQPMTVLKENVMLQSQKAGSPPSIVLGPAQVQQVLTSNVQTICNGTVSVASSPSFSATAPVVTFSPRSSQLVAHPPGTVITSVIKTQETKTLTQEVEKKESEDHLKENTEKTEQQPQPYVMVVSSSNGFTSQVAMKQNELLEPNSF
# Procedure, shortened: as §1
# EHF = target: T5, EHF (Homo sapiens, UniProt Q9NZC4 1-300)
# T5 sequence: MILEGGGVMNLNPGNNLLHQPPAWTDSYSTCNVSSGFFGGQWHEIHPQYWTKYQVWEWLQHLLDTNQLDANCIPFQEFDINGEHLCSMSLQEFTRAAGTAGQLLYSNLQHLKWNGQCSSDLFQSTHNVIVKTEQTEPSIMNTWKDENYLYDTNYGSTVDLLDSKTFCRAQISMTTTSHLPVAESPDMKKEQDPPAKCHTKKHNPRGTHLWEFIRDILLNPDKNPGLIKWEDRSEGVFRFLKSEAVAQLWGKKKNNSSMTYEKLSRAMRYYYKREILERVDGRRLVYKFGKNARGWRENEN
# Procedure, shortened: as §1
# SPI1 = SPI1 (Homo sapiens, UniProt P17947 1-270)
# Procedure, shortened: as §1
# SPIB = SPIB (Homo sapiens, UniProt Q01892 1-262)
# SPIB, sequence (Q01892 whole entry): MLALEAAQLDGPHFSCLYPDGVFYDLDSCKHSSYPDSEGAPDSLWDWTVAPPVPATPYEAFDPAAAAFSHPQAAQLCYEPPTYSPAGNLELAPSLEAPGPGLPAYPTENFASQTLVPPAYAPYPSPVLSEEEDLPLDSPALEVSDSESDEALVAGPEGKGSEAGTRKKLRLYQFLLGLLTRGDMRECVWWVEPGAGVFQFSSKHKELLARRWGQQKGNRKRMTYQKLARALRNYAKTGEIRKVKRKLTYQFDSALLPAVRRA
# Procedure, shortened: as §1
# ELK3 = target: T6, ELK3 (Homo sapiens, UniProt P41970 1-407)
# T6 sequence: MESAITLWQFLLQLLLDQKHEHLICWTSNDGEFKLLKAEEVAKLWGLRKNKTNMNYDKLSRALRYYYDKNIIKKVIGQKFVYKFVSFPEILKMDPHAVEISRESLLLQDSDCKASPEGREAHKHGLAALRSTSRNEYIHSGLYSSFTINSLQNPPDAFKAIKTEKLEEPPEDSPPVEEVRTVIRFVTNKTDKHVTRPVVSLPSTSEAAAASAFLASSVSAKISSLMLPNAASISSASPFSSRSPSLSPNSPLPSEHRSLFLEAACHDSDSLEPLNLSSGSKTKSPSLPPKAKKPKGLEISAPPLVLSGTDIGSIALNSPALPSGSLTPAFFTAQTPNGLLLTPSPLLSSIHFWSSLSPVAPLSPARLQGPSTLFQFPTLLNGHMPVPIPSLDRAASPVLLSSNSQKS
# Procedure, shortened: as §1
# FEV = target: T7, FEV (Homo sapiens, UniProt Q99581 1-238)
# T7 sequence: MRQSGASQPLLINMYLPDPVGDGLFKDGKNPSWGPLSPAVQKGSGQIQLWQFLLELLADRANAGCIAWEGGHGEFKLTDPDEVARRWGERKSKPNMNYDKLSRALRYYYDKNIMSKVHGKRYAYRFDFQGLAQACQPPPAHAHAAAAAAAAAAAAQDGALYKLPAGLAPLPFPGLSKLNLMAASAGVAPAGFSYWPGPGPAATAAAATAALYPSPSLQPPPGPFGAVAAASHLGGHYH
# Procedure, shortened: as §1
# ETV5 = ETV5 (Homo sapiens, UniProt P41161 1-510)
# ETV5, sequence (P41161 whole entry): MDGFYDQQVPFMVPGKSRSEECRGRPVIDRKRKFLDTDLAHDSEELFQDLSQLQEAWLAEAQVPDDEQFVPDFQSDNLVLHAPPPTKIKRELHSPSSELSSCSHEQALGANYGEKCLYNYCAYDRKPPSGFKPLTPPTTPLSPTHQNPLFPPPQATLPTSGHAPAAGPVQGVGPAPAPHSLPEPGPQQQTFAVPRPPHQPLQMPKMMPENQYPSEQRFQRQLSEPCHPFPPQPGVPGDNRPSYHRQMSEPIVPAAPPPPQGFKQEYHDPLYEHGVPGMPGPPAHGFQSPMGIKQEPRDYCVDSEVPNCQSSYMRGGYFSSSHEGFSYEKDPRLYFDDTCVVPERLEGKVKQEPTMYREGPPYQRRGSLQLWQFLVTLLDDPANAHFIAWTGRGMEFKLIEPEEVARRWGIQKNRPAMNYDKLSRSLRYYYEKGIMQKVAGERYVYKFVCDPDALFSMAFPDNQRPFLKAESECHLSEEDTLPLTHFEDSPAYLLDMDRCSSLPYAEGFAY
# Procedure, shortened: as §1
# SPIC = target: T8, SPIC (Homo sapiens, UniProt Q8N5J4 1-248)
# T8 sequence: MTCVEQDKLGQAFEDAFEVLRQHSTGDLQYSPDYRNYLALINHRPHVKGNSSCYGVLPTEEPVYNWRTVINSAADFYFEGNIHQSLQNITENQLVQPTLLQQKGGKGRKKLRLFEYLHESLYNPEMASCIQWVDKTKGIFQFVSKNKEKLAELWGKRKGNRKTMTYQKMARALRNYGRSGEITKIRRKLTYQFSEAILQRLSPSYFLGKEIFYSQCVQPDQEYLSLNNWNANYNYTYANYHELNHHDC
# Procedure, shortened: as §1
# ELF4 = ELF4 (Homo sapiens, UniProt Q99607 1-663)
# ELF4, sequence (Q99607 whole entry): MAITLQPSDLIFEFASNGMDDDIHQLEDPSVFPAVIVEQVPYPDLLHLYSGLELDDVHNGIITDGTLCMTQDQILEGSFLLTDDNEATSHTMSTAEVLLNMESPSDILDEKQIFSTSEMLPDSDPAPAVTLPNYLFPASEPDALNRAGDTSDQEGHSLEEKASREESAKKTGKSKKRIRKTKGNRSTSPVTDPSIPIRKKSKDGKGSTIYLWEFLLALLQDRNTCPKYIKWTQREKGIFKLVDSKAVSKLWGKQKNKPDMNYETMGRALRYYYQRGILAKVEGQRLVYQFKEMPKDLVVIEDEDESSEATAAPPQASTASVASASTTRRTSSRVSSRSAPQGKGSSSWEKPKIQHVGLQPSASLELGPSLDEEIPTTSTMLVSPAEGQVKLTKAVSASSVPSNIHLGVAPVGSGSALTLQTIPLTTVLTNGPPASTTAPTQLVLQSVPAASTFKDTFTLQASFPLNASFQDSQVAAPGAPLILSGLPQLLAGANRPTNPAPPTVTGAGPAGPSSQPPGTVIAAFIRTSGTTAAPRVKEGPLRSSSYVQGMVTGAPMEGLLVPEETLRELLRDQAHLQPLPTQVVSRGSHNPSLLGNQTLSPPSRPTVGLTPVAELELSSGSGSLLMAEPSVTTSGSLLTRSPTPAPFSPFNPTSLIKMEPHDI
# Procedure, shortened: as §1
# ELK4 = target: T9, ELK4 (Homo sapiens, UniProt P28324-2 1-405)
# T9 sequence: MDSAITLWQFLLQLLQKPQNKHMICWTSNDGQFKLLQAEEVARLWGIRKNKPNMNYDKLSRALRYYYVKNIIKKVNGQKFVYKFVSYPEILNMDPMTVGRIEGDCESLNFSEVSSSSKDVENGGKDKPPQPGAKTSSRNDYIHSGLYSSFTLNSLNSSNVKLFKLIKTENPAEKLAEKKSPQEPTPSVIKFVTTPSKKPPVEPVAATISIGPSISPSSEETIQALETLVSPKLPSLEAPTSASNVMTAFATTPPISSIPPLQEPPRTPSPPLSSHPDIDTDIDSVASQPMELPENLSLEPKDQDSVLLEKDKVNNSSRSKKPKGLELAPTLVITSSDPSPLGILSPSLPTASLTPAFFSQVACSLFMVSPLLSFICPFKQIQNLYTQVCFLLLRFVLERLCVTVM
# Procedure, shortened: as §1
# ELF3 = target: T10, ELF3 (Homo sapiens, UniProt P78545 1-371)
# T10 sequence: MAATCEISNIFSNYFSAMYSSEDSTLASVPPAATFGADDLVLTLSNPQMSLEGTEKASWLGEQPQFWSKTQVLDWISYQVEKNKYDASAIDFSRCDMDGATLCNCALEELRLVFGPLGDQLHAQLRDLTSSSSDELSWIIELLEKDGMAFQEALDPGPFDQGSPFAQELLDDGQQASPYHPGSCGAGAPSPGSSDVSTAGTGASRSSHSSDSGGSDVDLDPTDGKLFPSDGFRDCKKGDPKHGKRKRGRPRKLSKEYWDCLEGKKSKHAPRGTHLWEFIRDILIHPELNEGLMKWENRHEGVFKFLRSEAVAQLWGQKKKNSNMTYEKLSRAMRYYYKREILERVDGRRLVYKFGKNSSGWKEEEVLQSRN
# Procedure, shortened: as §1
# CRX = CRX (Homo sapiens, UniProt O43186 1-299)
# CRX, sequence (O43186 whole entry): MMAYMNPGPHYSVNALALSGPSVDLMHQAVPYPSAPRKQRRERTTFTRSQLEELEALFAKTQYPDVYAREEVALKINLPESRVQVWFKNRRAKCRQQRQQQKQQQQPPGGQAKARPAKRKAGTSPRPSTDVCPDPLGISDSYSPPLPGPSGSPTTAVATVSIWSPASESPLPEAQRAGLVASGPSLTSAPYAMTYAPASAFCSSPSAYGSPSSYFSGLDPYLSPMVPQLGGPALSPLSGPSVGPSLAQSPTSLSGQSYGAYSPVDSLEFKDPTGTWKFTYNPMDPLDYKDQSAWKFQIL
# Procedure, shortened: as §1
# ETV1 = ETV1 (Homo sapiens, UniProt P50549 1-477)
# ETV1, sequence (P50549 whole entry): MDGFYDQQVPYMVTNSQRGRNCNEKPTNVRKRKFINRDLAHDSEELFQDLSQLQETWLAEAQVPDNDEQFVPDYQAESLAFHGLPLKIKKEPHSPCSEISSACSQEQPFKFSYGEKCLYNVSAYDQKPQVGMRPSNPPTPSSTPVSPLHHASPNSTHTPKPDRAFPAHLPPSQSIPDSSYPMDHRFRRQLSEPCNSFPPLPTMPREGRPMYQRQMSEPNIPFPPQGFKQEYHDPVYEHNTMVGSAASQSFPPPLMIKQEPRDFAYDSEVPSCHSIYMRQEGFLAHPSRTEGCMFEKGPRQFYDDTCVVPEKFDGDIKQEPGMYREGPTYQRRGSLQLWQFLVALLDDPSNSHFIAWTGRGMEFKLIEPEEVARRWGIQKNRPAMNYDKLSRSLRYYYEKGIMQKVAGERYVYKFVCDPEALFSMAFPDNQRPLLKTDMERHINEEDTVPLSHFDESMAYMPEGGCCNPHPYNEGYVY
# Procedure, shortened: as §1
# ETV2 = target: T11, ETV2 (Homo sapiens, UniProt O00321 1-342)
# T11 sequence: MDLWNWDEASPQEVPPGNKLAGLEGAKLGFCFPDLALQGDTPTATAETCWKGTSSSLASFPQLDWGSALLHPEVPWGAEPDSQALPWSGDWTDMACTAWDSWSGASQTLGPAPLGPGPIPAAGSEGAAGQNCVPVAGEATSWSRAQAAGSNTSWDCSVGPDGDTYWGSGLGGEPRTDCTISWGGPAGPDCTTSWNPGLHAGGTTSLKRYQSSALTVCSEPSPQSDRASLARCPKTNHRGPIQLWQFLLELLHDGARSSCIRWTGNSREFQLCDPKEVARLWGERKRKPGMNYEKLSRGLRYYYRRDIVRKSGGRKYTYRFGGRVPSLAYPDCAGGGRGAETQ
# Procedure, shortened: as §1
Sequence,binding signal (FLI1),binding signal (ELK1),binding signal (GABPA),binding signal (ERG),binding signal (ELF1),binding signal (EHF),binding signal (SPI1),binding signal (SPIB),binding signal (ELK3),binding signal (FEV),binding signal (ETV5),binding signal (SPIC),binding signal (ELF4),binding signal (ELK4),binding signal (ELF3),binding signal (CRX),binding signal (ETV1),binding signal (ETV2)
ATATGA,"1.11 fold enrichment (6-mer frequency, TF over GST control)","1.07 fold enrichment (6-mer frequency, TF over GST control)","1.1 fold enrichment (6-mer frequency, TF over GST control)","1.14 fold enrichment (6-mer frequency, TF over GST control)","1.06 fold enrichment (6-mer frequency, TF over GST control)","1.07 fold enrichment (6-mer frequency, TF over GST control)","1.1 fold enrichment (6-mer frequency, TF over GST control)","1.1 fold enrichment (6-mer frequency, TF over GST control)","1.18 fold enrichment (6-mer frequency, TF over GST control)","1.03 fold enrichment (6-mer frequency, TF over GST control)","1.11 fold enrichment (6-mer frequency, TF over GST control)","1.16 fold enrichment (6-mer frequency, TF over GST control)","1.1 fold enrichment (6-mer frequency, TF over GST control)","1.19 fold enrichment (6-mer frequency, TF over GST control)","1.1 fold enrichment (6-mer frequency, TF over GST control)","1.02 fold enrichment (6-mer frequency, TF over GST control)","1.05 fold enrichment (6-mer frequency, TF over GST control)",–
CCGTAT,"1.22 fold enrichment (6-mer frequency, TF over GST control)","1.36 fold enrichment (6-mer frequency, TF over GST control)","1.31 fold enrichment (6-mer frequency, TF over GST control)","1.2 fold enrichment (6-mer frequency, TF over GST control)","1.26 fold enrichment (6-mer frequency, TF over GST control)","1.14 fold enrichment (6-mer frequency, TF over GST control)","1.26 fold enrichment (6-mer frequency, TF over GST control)","1.31 fold enrichment (6-mer frequency, TF over GST control)","1.32 fold enrichment (6-mer frequency, TF over GST control)","1.14 fold enrichment (6-mer frequency, TF over GST control)","1.23 fold enrichment (6-mer frequency, TF over GST control)","1.29 fold enrichment (6-mer frequency, TF over GST control)","1.17 fold enrichment (6-mer frequency, TF over GST control)","1.27 fold enrichment (6-mer frequency, TF over GST control)",–,"1 fold enrichment (6-mer frequency, TF over GST control)","1.19 fold enrichment (6-mer frequency, TF over GST control)","1.34 fold enrichment (6-mer frequency, TF over GST control)"
GCCCAT,"1.06 fold enrichment (6-mer frequency, TF over GST control)","1.05 fold enrichment (6-mer frequency, TF over GST control)","1.17 fold enrichment (6-mer frequency, TF over GST control)","1.04 fold enrichment (6-mer frequency, TF over GST control)","1.06 fold enrichment (6-mer frequency, TF over GST control)",–,"1.03 fold enrichment (6-mer frequency, TF over GST control)","1.04 fold enrichment (6-mer frequency, TF over GST control)","1.04 fold enrichment (6-mer frequency, TF over GST control)","1.09 fold enrichment (6-mer frequency, TF over GST control)","1.03 fold enrichment (6-mer frequency, TF over GST control)","1.12 fold enrichment (6-mer frequency, TF over GST control)","1.07 fold enrichment (6-mer frequency, TF over GST control)","1.23 fold enrichment (6-mer frequency, TF over GST control)",–,–,–,"1.01 fold enrichment (6-mer frequency, TF over GST control)"
